The supplement of paper PMC11732987, “Enantioselective OTUD7B fragment discovery through chemoproteomics screening and high-throughput optimisation” (Communications Chemistry, 2025)

Tests used:
Experiment in all cases: log2 ratio of Biotin-Ahx-Ub-VS probe labelling (fragment/DMSO); higher = less target engagement (more negative = stronger competition), active = hit call of the paper (q ≤ 0.05, log2 ratio ≤ -1)
Conditions in all cases: compound concentration: 200 uM; treatment time: 3 h
OTUD6B = molecular target: T1, OTUD6B (UniProt Q8N6M0)
T1 sequence (whole entry): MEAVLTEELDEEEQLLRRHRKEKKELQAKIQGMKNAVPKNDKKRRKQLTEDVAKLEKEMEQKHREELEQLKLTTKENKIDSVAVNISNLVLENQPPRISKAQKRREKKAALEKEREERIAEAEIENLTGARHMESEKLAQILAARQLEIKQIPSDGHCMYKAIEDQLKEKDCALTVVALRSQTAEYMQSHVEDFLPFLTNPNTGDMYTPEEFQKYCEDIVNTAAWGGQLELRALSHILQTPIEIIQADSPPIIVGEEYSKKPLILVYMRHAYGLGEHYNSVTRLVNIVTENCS
How it was run: (§1)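 Average log2 ratios of fragment over vehicle were obtained by unpaired t-test from global-median-normalised Spectronaut label-free quantities. Proteins with ≥2 unique peptides were included. HEK293T lysate (495 µg per sample) was treated in triplicate with fragment at 200 µM or vehicle for 3 h, then with Biotin-Ahx-Ub-VS at 0.5 µM final for 1 h, and labelled DUBs were NeutrAvidin-enriched and run by diaPASEF LC-MS/MS.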

OTUD7B = molecular target: T2, OTUD7B (UniProt Q6GQQ9)
T2 sequence (whole entry): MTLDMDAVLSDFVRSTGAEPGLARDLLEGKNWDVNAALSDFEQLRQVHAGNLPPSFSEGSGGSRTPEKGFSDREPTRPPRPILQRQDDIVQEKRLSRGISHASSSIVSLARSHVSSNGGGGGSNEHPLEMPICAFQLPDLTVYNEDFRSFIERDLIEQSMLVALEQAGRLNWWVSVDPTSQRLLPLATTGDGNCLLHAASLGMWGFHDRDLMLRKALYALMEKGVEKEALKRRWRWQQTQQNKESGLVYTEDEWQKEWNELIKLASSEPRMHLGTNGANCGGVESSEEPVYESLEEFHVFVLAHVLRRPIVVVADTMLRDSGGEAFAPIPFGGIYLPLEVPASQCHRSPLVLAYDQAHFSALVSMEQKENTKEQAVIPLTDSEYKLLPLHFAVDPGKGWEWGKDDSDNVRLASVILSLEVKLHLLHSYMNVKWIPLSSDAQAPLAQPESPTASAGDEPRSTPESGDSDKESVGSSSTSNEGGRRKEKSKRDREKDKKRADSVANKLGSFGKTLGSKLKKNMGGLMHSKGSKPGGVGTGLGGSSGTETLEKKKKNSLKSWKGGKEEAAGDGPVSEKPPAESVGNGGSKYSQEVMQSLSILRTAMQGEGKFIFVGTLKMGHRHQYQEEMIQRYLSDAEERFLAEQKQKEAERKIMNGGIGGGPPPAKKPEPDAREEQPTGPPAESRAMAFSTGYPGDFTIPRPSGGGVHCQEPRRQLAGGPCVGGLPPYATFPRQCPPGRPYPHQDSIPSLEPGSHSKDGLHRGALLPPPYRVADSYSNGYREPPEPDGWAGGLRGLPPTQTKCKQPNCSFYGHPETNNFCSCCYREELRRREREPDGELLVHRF
How it was run: as §1

PRPF8 = PRPF8 (UniProt Q6P2Q9)
How it was run: as §1

PSMD7 = molecular target: T3, PSMD7 (UniProt P51665)
T3 sequence (whole entry): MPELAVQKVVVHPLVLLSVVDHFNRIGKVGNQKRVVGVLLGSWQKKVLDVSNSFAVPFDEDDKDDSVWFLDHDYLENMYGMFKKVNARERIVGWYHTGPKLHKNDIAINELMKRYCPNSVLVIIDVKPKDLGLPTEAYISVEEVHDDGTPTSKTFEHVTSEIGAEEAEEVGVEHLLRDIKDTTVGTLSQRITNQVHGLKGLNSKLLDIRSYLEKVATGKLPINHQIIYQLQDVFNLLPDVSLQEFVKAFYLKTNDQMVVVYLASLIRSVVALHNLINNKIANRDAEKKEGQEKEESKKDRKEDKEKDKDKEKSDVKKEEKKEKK
How it was run: as §1

UCHL1 = UCHL1 (UniProt P09936)
UCHL1, sequence (P09936 whole entry, looked up): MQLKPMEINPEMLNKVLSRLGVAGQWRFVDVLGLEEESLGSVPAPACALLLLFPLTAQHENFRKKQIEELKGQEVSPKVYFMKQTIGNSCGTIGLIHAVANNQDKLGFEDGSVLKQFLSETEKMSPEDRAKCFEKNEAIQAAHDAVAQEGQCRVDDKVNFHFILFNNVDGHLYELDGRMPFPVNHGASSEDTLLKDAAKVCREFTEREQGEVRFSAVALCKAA
How it was run: as §1

UCHL3 = molecular target: T4, UCHL3 (UniProt P15374)
T4 sequence (whole entry): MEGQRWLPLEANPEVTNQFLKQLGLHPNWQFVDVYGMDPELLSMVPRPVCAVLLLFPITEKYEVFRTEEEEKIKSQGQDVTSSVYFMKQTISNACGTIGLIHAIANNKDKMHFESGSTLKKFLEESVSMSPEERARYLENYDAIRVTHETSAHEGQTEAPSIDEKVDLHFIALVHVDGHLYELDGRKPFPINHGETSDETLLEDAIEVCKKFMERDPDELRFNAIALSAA
How it was run: as §1

UCHL5 = molecular target: T5, UCHL5 (UniProt Q9Y5K5)
T5 sequence (whole entry): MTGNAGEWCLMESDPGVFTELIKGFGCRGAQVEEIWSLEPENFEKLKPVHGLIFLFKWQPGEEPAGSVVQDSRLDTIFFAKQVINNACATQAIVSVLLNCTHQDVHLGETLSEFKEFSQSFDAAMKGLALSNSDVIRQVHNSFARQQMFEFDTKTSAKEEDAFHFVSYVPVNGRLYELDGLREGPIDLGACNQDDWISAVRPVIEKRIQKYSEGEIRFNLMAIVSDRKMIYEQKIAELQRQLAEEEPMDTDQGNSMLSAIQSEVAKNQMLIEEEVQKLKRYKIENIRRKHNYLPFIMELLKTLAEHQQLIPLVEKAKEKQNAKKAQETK
How it was run: as §1

USP10 = USP10 (UniProt Q14694)
USP10, sequence (Q14694 whole entry): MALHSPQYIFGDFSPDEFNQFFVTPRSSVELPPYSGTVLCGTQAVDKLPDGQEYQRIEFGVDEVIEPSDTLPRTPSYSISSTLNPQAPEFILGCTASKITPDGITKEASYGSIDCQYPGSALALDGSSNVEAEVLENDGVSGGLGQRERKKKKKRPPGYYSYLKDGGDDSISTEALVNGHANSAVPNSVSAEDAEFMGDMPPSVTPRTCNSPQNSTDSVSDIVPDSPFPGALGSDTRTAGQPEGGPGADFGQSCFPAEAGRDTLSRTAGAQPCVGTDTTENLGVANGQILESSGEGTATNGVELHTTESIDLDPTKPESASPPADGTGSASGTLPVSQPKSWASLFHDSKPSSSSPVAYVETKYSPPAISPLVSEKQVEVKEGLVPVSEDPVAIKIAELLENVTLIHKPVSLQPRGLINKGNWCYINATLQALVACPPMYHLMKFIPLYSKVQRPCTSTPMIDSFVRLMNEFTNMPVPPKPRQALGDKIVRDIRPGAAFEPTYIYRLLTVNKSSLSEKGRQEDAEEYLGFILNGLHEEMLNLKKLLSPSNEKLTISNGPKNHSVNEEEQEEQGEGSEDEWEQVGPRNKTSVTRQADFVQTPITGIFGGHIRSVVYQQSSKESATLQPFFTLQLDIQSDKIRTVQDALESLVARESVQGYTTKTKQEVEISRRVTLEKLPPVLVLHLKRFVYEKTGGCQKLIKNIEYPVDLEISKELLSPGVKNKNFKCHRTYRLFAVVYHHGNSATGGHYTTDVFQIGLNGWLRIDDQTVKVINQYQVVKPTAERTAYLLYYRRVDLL
How it was run: as §1

USP15 = molecular target: T6, USP15 (UniProt Q9Y4E8)
T6 sequence (whole entry): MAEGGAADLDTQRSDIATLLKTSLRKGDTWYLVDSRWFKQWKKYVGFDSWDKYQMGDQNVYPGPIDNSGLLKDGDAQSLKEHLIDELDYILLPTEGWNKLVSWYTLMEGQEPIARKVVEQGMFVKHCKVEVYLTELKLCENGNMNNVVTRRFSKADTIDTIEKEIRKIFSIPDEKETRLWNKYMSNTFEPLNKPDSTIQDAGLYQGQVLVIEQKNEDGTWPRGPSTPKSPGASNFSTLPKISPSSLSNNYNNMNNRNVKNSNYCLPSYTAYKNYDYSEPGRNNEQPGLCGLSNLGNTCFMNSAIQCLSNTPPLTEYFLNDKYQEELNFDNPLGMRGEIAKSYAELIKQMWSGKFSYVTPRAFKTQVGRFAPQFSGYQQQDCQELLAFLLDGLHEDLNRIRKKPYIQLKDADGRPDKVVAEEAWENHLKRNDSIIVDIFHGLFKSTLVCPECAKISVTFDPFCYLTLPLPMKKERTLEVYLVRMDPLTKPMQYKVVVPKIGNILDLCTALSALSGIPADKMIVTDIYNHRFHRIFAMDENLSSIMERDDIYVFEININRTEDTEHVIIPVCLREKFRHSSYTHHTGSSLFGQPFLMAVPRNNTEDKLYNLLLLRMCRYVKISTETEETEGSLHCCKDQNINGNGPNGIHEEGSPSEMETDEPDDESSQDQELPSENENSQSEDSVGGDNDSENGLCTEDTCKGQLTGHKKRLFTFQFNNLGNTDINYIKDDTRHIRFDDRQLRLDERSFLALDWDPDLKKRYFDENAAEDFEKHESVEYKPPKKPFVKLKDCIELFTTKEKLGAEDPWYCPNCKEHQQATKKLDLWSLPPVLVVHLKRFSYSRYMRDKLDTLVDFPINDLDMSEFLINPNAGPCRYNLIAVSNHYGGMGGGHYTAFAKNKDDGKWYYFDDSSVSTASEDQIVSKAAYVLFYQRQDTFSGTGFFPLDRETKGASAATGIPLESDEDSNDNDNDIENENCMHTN
How it was run: as §1

USP16 = USP16 (UniProt Q9Y5T5)
USP16, sequence (Q9Y5T5 whole entry, looked up): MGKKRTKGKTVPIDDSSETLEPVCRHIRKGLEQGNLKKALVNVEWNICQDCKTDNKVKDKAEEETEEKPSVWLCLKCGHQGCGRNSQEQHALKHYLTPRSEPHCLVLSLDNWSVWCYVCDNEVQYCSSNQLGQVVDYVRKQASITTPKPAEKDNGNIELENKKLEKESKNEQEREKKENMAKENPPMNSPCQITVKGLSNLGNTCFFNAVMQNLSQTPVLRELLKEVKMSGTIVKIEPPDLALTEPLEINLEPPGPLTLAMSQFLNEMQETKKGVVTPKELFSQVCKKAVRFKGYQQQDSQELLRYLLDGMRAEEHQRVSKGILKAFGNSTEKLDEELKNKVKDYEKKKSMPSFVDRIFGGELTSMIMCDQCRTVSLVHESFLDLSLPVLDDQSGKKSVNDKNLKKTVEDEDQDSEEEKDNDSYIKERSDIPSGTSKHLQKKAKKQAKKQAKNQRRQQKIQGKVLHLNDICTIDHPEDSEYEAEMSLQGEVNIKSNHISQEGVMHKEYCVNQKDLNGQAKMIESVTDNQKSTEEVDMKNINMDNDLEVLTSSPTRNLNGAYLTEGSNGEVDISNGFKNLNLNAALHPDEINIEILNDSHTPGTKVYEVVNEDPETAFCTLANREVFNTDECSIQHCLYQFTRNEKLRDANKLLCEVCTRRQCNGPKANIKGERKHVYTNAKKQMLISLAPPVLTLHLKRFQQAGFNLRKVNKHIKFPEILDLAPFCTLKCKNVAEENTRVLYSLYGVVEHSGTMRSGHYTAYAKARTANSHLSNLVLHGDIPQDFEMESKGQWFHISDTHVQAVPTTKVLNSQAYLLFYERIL
How it was run: as §1

Measured: log2 ratio of Biotin-Ahx-Ub-VS probe labelling

O=C(CCl)Nc1nc(-c2cccs2)cs1
active: UCHL1 -1.45 | UCHL5 -2.61
inactive: OTUD6B -0.434 | OTUD7B -0.695 | PRPF8 0.14 | PSMD7 -0.0595 | UCHL3 0.426 | USP10 -0.0951 | USP15 -0.354 | USP16 -0.00927
